An excerpt weighted towards active compounds, which were near 2.6% of everything screened.
Peg3 prom inh – Peg3 promoter activity inhibition | AID 588405 | HeLa PEG-Prom luciferase reporter, luminescence, overnight | 360,000 tested, 1.7% active | inhibition, % at 20 µM;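 active means inhibition of at least 50% at 20 µM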
Shn3 inh set2 – inhibitors of Schnurri-3 3'UTR reporter in osteoblasts; 360,000 tested, 0.52% active; inhibition, % at 12.5 µM; Clone20 osteoblast Shn3 3'UTR firefly luciferase, 24 h; AID 588674;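 active means mean inhibition of at least 75% with every replicate also reaching 75%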
CF NFkB block – inhibitors of cystic fibrosis induced NF-kB | inhibition, % at 5 µM | KKLEB NF-kB-GFP reporter, PAF-induced, GFP fluorescence overnight | 360,000 tested, 0.86% active;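 active means at least 50% inhibition at 5 µM, scaled per plate between neutral and stimulator controls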;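 further: PAF is a Pseudomonas aeruginosa culture filtrate used as stimulus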
KKLEB tox – counter-screen for CF NF-kB inhibitors: cytotoxicity. KKLEB CF airway cells viability, ATPlite luminescence, overnight; hits give low values; cells stimulated with P. aeruginosa culture filtrate. activity change (cytotoxicity), % at 5 µM. 360,000 tested, 0.36% active. AID 602141;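 active means corrected activity change at or below -50% at 5 µM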
HIF-2a block – blocks HIF-2a reporter activity; 786-0 RCC cells HIF-2a reporter, luciferase luminescence, overnight; inhibition, % at 18.8 µM; 360,000 tested, 0.72% active;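 active means inhibition of the luminescence signal of 40% or more relative to plate controls, in a single-dose primary screen at 18.75 µM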
Large screens that a line does not name were inactive.

CCOC(=O)c1c(C)c(C(=O)Nc2cc(OC)ccc2OC)c(C)n1CC	Peg3 prom inh 57
Cc1ccc(S(=O)(=O)N(C)C)cc1NC(=O)COc1ccccc1C(=O)Nc1ccccc1	Peg3 prom inh 60
Cc1ccc(CCNC(=O)c2nnc(CS(=O)(=O)c3ccccc3)o2)cc1	Peg3 prom inh 62
COc1ccc(C(=O)NC(=S)NNC(=O)[C@H]2C[C@@H]2c2ccccc2)cc1OC	Peg3 prom inh 61
CCCCCc1cc(=O)oc2c(C(CCN3CCCCC3)c3ccc(OC)cc3)c(OC)cc(OC)c12 (stereo not drawn)	Peg3 prom inh 102, CF NFkB block 53, KKLEB tox -56
CN(C)CCN(C(=O)c1ccc(S(=O)(=O)N2CCCC2)cc1)c1nc2ccc(Br)cc2s1	none
Cn1cc([N+](=O)[O-])c(C(=O)Nc2ccc(Br)cn2)n1	none
CC1OC(CC(=O)O)CC2=C1C(=O)c1c(O)cccc1C2=O (stereo not drawn)	Peg3 prom inh 100.1, Shn3 inh set2 99.1, CF NFkB block 101.0, KKLEB tox -105.0, HIF-2a block 87.4
O=C(Nc1ccc(S(=O)(=O)NC2=NCCCCC2)cc1)c1ccc(Cl)c([N+](=O)[O-])c1	none
CC(=O)c1ccc(NC(=O)CSc2nc(Nc3ccccc3)nc(N3CCOCC3)n2)cc1	none
Clc1ccc2c(NCc3ccccc3)ccnc2c1	Shn3 inh set2 90.4
CC(C)(C)c1ccc(Cn2c(=N)n(CC(O)c3ccco3)c3ccccc32)cc1 (stereo not drawn)	Peg3 prom inh 105, Shn3 inh set2 83
COC(=O)C(NC(=O)CCc1nnc2ccc(N3CCCCC3)nn12)C(C)C (stereo not drawn)	none
COc1cc(/C(C)=N/N2CCOCC2)cc(OC)c1OC	none
CCCOc1ccccc1N/C(=N/c1nc(C)cc(C)n1)NC(=O)COc1ccc(OC)cc1	Shn3 inh set2 91
O=C(C[C@H]1C/C=C\C[C@H](Cc2ccc(F)cc2)C(=O)O[C@@H](c2ccccc2)CNC1=O)N[C@@H](CO)Cc1ccccc1	none
COc1cccc(-c2cnc3c(NC=O)cc(-c4ccc(O)c(OC)c4)cn23)c1	Peg3 prom inh 69.3
O=C(CCN1C(=O)C2C3CCC(C3)C2C1=O)Nc1cccc(Cl)c1 (stereo not drawn)	none
N=C1/C(=C\c2ccc(-c3ccc(C(=O)O)cc3)o2)C(=O)N=C2SC=C(c3ccccc3)N12	CF NFkB block 72
CCN(Cc1ccccc1)c1ccc(/C=C(\C#N)c2ccccn2)cc1	none
CCC(C)(C)NC(=O)C(c1ccc(F)cc1)N(Cc1ccc(OC)cc1)C(=O)c1cnccn1 (stereo not drawn)	none
CN(C)CCCn1c(SCC(=O)N2c3ccccc3Sc3ccccc32)nc2ccccc2c1=O	Peg3 prom inh 106.7
CCN(C(=O)c1ccc(C(C)(C)C)cc1)c1nnc(Cn2nnc3ccccc32)s1	Shn3 inh set2 93
Oc1ccc(CN2CCN(Cc3ccccc3)CC2)c2cccnc12	none
COCCNCCCOc1ccc(Cl)cc1Br	none
Cc1ncc(CO)c(/C=N/NC(=S)Nc2ccc(F)cc2)c1O	none
CN(C)C=Nc1ncc2c3ccccc3n(CCN(C)C)c2c1C#N	none
COc1ccc(C2NC(=S)N(c3ccccc3)C(C)=C2C(=O)Nc2ccccc2)cc1 (stereo not drawn)	none
Cn1nc(-c2ccccc2)c(CN2CCN(c3ncccn3)CC2)c1Cl	none
CCOC(=O)c1cc2c(N)c(C(=O)c3cc(C#N)c(SC)nc3C)sc2nc1C	KKLEB tox -63.7
CCCN(CCC)CCNC(=O)c1cc2c(-c3ccc(Cl)cc3)nn(C)c2s1	Peg3 prom inh 76
FC(F)(F)c1cc(CO[C@@H]2CCCN[C@@H]2c2ccccc2)cc(C(F)(F)F)c1	Peg3 prom inh 72
O=C(C[C@H]1C/C=C\CC[C@@H](Cc2ccc(F)cc2)C(=O)O[C@@H](c2ccccc2)CNC1=O)N[C@@H](CO)Cc1ccccc1	Peg3 prom inh 88
CN1CCN(c2ccc(-c3cc(NC=O)c4ncc(-c5ccccc5)n4c3)cc2)CC1	Peg3 prom inh 78.9
CC(C)(C)OC(=O)N1CCCC(C(=O)Nc2cccc(C(=O)NC3CC3)c2)C1 (stereo not drawn)	none
CN(C)/C=C/C(=O)c1cnc(-c2ccccn2)s1	none
CC(=O)N1CCOc2ccc(S(=O)(=O)N3CC(C)CC(C)C3)cc21 (stereo not drawn)	none
NC(=O)c1oc2ccccc2c1NC(=O)c1ccc([N+](=O)[O-])o1	Peg3 prom inh 109, CF NFkB block 62
COc1ccc(C2NCCc3c2[nH]c2ccccc32)cc1CSc1nc2ccccc2s1 (stereo not drawn)	Peg3 prom inh 92
COc1ccccc1C(CCNS(=O)(=O)c1ccc(C)cc1)c1ccco1 (stereo not drawn)	none
COc1ccc(S(=O)(=O)Oc2ccc3ccccc3c2)cc1	none
COc1cc(NC(=O)CSc2nc(=O)n(CCN3CCOCC3)c3c2CCCC3)cc(OC)c1	none
O=c1[nH]c(/C(Cl)=C/c2cc(Cl)ccc2O)nc2cc(Cl)ccc12	KKLEB tox -53
CCOC(=O)c1sc(NC(=O)Nc2ccccc2)cc1C	KKLEB tox -51
COc1cc(-c2cnc3c(NC=O)cc(-c4ccsc4)cn23)cc(OC)c1OC	Peg3 prom inh 76.1
C[C@@H]1COC(=O)[C@H](Cc2ccc(F)cc2)CC/C=C/C[C@@H](CC(=O)N[C@@H](CO)Cc2ccccc2)C(=O)N1	none
CNC(=S)N(CCCO)Cc1cc2cc3c(cc2[nH]c1=O)OCO3	none
CCOc1ccc(-n2c(-c3ccc(OC)cc3)c[n+]3c2CCCCC3)cc1	Shn3 inh set2 85
NNC(=S)Nc1ccc(C(F)(F)F)cc1Cl	none
Cc1ccccc1/C=N/Nc1ccnc2cc(Cl)ccc12	Peg3 prom inh 94.5
O=C1CC(c2ccc(O)cc2)Oc2cc(O)cc(O)c21 (stereo not drawn)	none
CC1=NN(c2ccc(Cl)cc2)C(=O)C1C(c1ccccc1O)c1c(C)[nH]n(-c2ccc(Cl)cc2)c1=O (stereo not drawn)	CF NFkB block 65.1, KKLEB tox -50.3
COc1ccc(-c2[nH]c(-c3ccc(SC)cc3)nc2SCC(=O)Nc2nccs2)cc1	none
O=C(O)c1cccc(N/N=C/c2ccc(OC(F)(F)F)cc2)c1	none
CCOC(=O)Cc1c(C)nc2c(-c3cccc(Br)c3)c[nH]n2c1=O	Peg3 prom inh 58
O=C(CN1c2ccccc2Sc2ccccc21)NNC(=O)Nc1cccc(Cl)c1	Peg3 prom inh 51
Oc1c(CN2CCc3ccccc3C2)cc(Cl)c2cccnc12	Peg3 prom inh 50.3, Shn3 inh set2 86.8
Cc1cn([C@@H](CCCCNC(=O)OC(C)(C)C)C(=O)NCCCCCCCCCCC(=O)N2CCN(C(=O)OC(C)(C)C)CC2)nn1	Peg3 prom inh 84, Shn3 inh set2 90

From PubChem BioAssay
